Screen size: about 53,000 compounds; about 900 (1.7%) showed an effect of 50% or more. For the sample, strong results were picked, then their nearest neighbours and some compounds at random.

In the test the test system is Mycobacterium tuberculosis. The experiment in a line: Cornell - Phenotypic assay to identify agents that inhibit growth of Mycobacterium tuberculosis. The test is classed as functional. Set-up: scale not given: direction of the effect not stated beside the values. As to conditions: 10 mM as filed; unlikely as a test dose.
In the case of `O=C(CCCOc1ccccc1)N1CCCC1Cn1cccn1` (stereo unspecified), the “Percent Effect” value was found to be -5.631%. The result for `Cc1nnsc1C(=O)NCc1nn(C2CCCC2)c2c1CCCC2` reads 22.48%; that for `Cc1cc(C(=O)N(C)CCN(C)C(=O)OC(C)(C)C)oc1C`, -8.303%. The result for `CS(=O)(=O)N1CCC(OCCCc2ccccc2)C1` (stereo unspecified) reads 18.05%; that for `CCOc1cccc(COC(=O)c2cscn2)n1`, 94.28%; that for `O=S1(=O)C[C@@H]2[C@H](C1)N(Cc1cc(Cl)cc(Cl)c1)CCN2CCO`, -11.47%. In the case of `OCc1ccc(Cl)c(NCc2cccnc2)c1`, the “Percent Effect” value is reported as -14.09%. As to `Cn1cnnc1SCc1cc2c(cc1Cl)OCO2`, the “Percent Effect” value stood at 23.01%. `COc1cc(C(=O)Nc2nc(C)no2)ccc1C`: the “Percent Effect” value is listed as 102.2%. Next, `O=C(Nc1ccccn1)C1CCN(C(=O)COc2ccccc2F)C1` (stereo unspecified): -42.88%; `CN(C)CCN1C(=O)CCC12CCN(C(=O)c1cccnc1)CC2.O=C(O)C(F)(F)F.O=C(O)C(F)(F)F`: 1.557%. Consider `CN1[C@@H](C(=O)NCC2CC2)C[C@@H]2CN(Cc3ccco3)C[C@@H]21`, for which the “Percent Effect” value is listed as 11.69%. In the case of `O=S(=O)(NCCNc1ccc(-n2cccc2)nn1)c1ccccc1`, the “Percent Effect” value was 105.3%. Next, `Cc1noc(C)c1CN1CCOCC12CCN(c1nccs1)CC2.O=C(O)C(F)(F)F`: -2.189%; `COC(=O)CCCN(C)C(c1cccnc1)c1ccc(F)cc1F` (stereo unspecified): 105.8%; `CC(C)N1CC[C@@](C)(O)[C@H](n2ccc(=O)[nH]c2=O)C1`: -3.084%. The result for `CCn1ccnc1CN1CCN(C(C)C(=O)N2CCCC2)CC1` (stereo unspecified) reads -13%.

On to `CC1CCCCN1C(=O)c1ccc(=O)[nH]n1` (stereo unspecified), for which the “Percent Effect” value was -37.74%. For `CCC(=O)NC(Cc1cc(N(C)C)nc(C2CC2)n1)c1ccccc1` (stereo unspecified), the “Percent Effect” value is 47.48%. Next, `Cc1cnn(CC2CN(CCc3cccs3)CCO2)c1` (stereo unspecified): 13.16%; `Cc1cnc(C(=O)N2CCN(c3ncc4c(n3)CCOC4)CC2)cn1`: 56.71%. The result for `COCCN(Cc1ccco1)Cc1nc(-c2ccccc2)no1` reads -9.832%; that for `Cc1cncc(C2CCN(Cc3ccncc3)CC2)n1`, 18.56%. The result for `CC[C@H]1N(CC2CCC2)CCC[C@]12CCC(=O)N2Cc1ccncc1.O=C(O)C(F)(F)F.O=C(O)C(F)(F)F` reads 23.16%; that for `O=C(Nc1cccc(OCc2cccc(F)c2)c1)C1COCCO1` (stereo unspecified), 108%; that for `O=C(CC1CCN(c2cccnn2)CC1)NCCO`, 12.72%.

Consider `Cc1cccc2c1CCN(c1cc(N3CCCC3CO)ncn1)C2` (stereo unspecified), for which the “Percent Effect” value is listed as 67.12%. As for `Fc1cccc(CN2CCC(c3n[nH]c4ncccc34)CC2)c1F`, the “Percent Effect” value is 12.02%. As for `CCN(Cc1ncc(C(C)(C)C)o1)Cc1ccccc1C`, the “Percent Effect” value was -5.269%. The result for `CN1C(=O)C(C)(C)COc2ccc(NS(=O)(=O)Cc3ccccc3)cc21` reads -4.912%; that for `COc1ccc(CCN(C)C(=O)c2cc(C(C)=O)c[nH]2)cc1OC`, -7.568%; that for `Cn1cc(CN2CCC(c3ccncc3)CC2)cn1`, 9.056%. The result for `Cc1cnc(NS(=O)(=O)c2cccc(C#N)c2)s1` reads -17.84%. Next, `Cc1nc(C(C)N2Cc3ncccc3C2=O)cs1` (stereo unspecified): 12.56%; `CC(=O)N[C@@H]1CN(c2nc(CO)cs2)C[C@H]1c1ccc(C)o1`: 3.039%. As for `Cc1ccc(Br)cc1NC(=O)NCC(O)CO` (stereo unspecified), the “Percent Effect” value amounted to -28.33%. The result for `Cc1nc(-c2ccnn2C)cc(C2CCCN(S(C)(=O)=O)C2)n1` (stereo unspecified) reads 29.58%; that for `Cc1ccc(-c2noc(C3CCN3C(=O)c3cc[nH]n3)n2)s1` (stereo unspecified), 52.32%. Next, `Cc1nc2ccnn2c(C)c1CCC(=O)N1CCN2CCCCC2C1` (stereo unspecified): -1.576%; `O=C(NCCc1ccccc1)NCC(O)c1cccs1` (stereo unspecified): 16.84%; `Cc1cc(C(C)(O)CNC(=O)OC(C)(C)C)c(C)o1` (stereo unspecified): 14.94%. The result for `CC(=O)N1CCN(C(C)c2ccc(Br)cc2)CC1` (stereo unspecified) reads 29.59%. As for `COCCN(C)Cc1cn(C)nc1-c1ccc2c(c1)OCCO2`, the “Percent Effect” value is -52.38%.

For `Cc1cn2c(n1)CCC(NC(=O)CCCn1cncn1)C2` (stereo unspecified), the “Percent Effect” value was determined as -12.33%. The result for `CN1CCCC(c2nnc3n2CCN(S(=O)(=O)c2ccccc2Cl)C3)C1` (stereo unspecified) reads 2.1%; that for `CCCS(=O)(=O)N1CC(=O)N(Cc2cccc(OC)c2OC)CC(O)C1` (stereo unspecified), 0.4174%; that for `CCS(=O)(=O)N1CC(c2nc(-c3ccsc3)no2)C1`, -31.96%.

Consider `Cn1nnnc1SC1CCc2ccccc2NC1=O` (stereo unspecified), for which the “Percent Effect” value worked out at 4.345%. The result for `Cc1[nH]ccc1C(=O)N1CCOCC12CCCC2` reads 102.6%; that for `O=C(O)C(F)(F)F.O=C(O)C(F)(F)F.c1cc(CN2C[C@@H]3OCCN(CC4CC4)[C@@H]3C2)n[nH]1`, 4.885%; that for `CCC(=O)N1CCC(c2ncc3c(n2)CCNC3)CC1`, -31.27%.

Values taken from ChEMBL document CHEMBL3988442, “University of Dundee, Small-Polar-MMV Screening Library” (2021).
